Pf growth 48h – inhibits P. falciparum growth in the first generation, 48 h; AID 504832; hit rate 5.9% among 310,000; P. falciparum luciferase growth in erythrocytes, 48 h; Potency, µM (top dose mostly 28.7 µM), without a hit: at the highest dose activity change, negative = inhibition, most hits filed as inhibitors; note: % is set by controls: 0 for no effect and ±100 for the full control effect
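Firefly luciferase activity from engineered P. falciparum reports growth; inhibitors lower the luminescent signal. Cultures contained 2% hematocrit erythrocytes at 0.1% final parasitemia.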
NS1 inh – inhibitors of influenza NS1 protein function; Potency, µM (top dose mostly 46.1 µM), inactives show top-dose activity, positive = more growth; hit rate 0.4% among 270,000; calls by dose curve; note: actives are rising curves; nearly all actives have a fitted effect of over 50% in size
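Read-out: OD600 growth recovery of NS1-expressing budding yeast. Cells grown overnight at 30C in -URA glucose medium, washed, resuspended and diluted 1:100 in 2% galactose assay medium, pH 6.0. Same strain lacking NS1 served as positive control.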
VACV mCherry inh – vaccinia inhibition (mCherry reporter) | AID 720579 | Vaccinia virus mCherry reporter infection, fluorescence | hit rate 0.63% among 310,000 | Potency, µM (titrated, usually from 36.5 µM), without a hit: top-dose activity change, negative = inhibition, most hits filed as inhibitors; calls by dose curve; tested in A549 cells; note: % is set by controls: 0 for no effect and ±100 for the full control effect; nearly all actives have a fitted effect of over 35% in size
Pf growth 96h – P. falciparum growth inhibition at 96 hour, primary screen for plastid delayed-death inhibitors; P. falciparum luciferase reporter growth, 96 h; Potency, µM (titrated, usually from 28.7 µM), for the others: at the highest dose activity change, negative = inhibition, most hits filed as inhibitors; hit rate 6.9% among 320,000; AID 504834; note: % is set by controls: 0 for no effect and ±100 for the full control effect
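Infected RBCs, 2% Hct / 0.05% parasitemia final; luciferase-reporter P. falciparum; cpd 96 h, 37 C, 5% CO2; luciferase detection reagent; luminescence.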
Vaccinia Venus – inhibitors of vaccinia virus (Venus reporter) | hit rate 0.46% among 330,000 | Potency, µM (titrated, usually from 36.5 µM), for inactives: at the highest dose activity change, negative = inhibition, actives largely listed as inhibitors | Vaccinia virus Venus reporter expression, fluorescence; calls by dose curve; tested in A549 cells; note: % is set by controls: 0 for no effect and ±100 for the full control effect; nearly all actives have a fitted effect of over 30% in size
HCV inhibitor – HCV inhibition; hit rate 3.4% among 340,000; Potency, µM (series often up to 41.8 µM), without a hit: at the highest dose activity change, negative = inhibition, hits mostly inhibitors; Huh7.5.1 HCVcc-Cre infection, luciferase reporter, 44 h; note: % is set by controls: 0 for no effect and ±100 for the full control effect
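Cells seeded at 1,000/well and cultured 4 h, then compounds added followed by HCVcc-Cre virus (~0.5 moi). After 44 h further culture, luciferase substrate was added, plates held 15 min at room temperature, and luminescence read for 15 sec.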
An asterisk follows results filed as active; i = inactive; ? = inconclusive; · = no result given; [ ] = dose if it differs, or a comment. Only some compounds are listed: those with a hit (about 11% of all), similar ones and a draw of the others. Unless noted, calls come from the whole dose curve; as a rule, active = well fitted inhibition curve with a large enough effect; inconclusive = small, poorly fitted or top-dose-only effect, or another doubt; inactive = no such curve, though single readings can be large or run the other way. Potency is the fitted concentration of half-maximal effect.

SMILES	Pf growth 48h	NS1 inh	VACV mCherry inh	Pf growth 96h	Vaccinia Venus	HCV inhibitor
CS(=O)(=O)c1sc2nc(-c3cccs3)cc(-c3ccccc3)c2c1N	?	4%	-13%	73%	-1%	8.9µM*
O=C(COc1ccccc1)NC(=S)Nc1ccc2c3c(cccc13)CC2	·	6%	·	5%	-21%	-2%
O=C(O)CN(CCN(CC(=O)O)CC(=O)O)CCN(CC(=O)O)CC(=O)O	-19%	-35%	·	?	·	·
CC(Oc1ccc([N+](=O)[O-])cc1)C(=O)NCC1CCCO1 (configuration not stated)	11%	20%	·	-17%	·	13%
COc1cccc(-n2c(CN3CCN(Cc4ccccc4)CC3)nc3ccc([N+](=O)[O-])cc3c2=O)c1	12µM*	3%	·	-16%	·	0%
COc1ccc(NC(=O)C(Sc2nnc(-c3ccncc3)n2-c2ccccc2C)c2ccccc2)cc1Cl (configuration not stated)	8.3µM*	28%	-11%	?	-24%	?
CCN(CC)S(=O)(=O)c1ccc(OCC(=O)NCc2ccccc2)cc1	?	-17%	-22%	9.3µM*	-11%	0%
O=C(NCCC1=CCCCC1)c1cc2c(s1)CS(=O)(=O)C2	39%	2%	-22%	2%	-19%	18%
OCCSc1nc(-c2ccccc2)nc2ccc(F)cc12	22%	-1%	·	-56%	·	?
Cc1nc(N)sc1-c1csc(Nc2ccc(S(N)(=O)=O)cc2)n1	13%	14%	·	-23%	·	10µM*
CN(Cc1ccccc1)C(=O)CCS(=O)(=O)c1ccc2c(c1)oc(=O)n2C	-19%	4%	-4%	13µM*	-11%	21%
O=C(Nc1cc2c(cc1Br)OCCO2)c1ccc(=O)[nH]c1	·	·	·	·	·	7%
O=C1CC(C(=O)NCCc2ccccc2)SC(=Nc2ccccc2)N1 (configuration not stated)	-9%	1%	-4%	2%	-11%	7%
O=C(NCCc1ccccc1)c1ccc2c(c1)OCCO2	-30%	-24%	i	-4%	-8%	22%
COc1ccc(C(NC(=O)c2cccnc2)c2cc(Cl)c3cccnc3c2O)cc1OC (configuration not stated)	?	?	-11%[1.46 µM]	0%	?	8.9µM*
Cc1ccc(-c2cc(C(F)F)n3ncc(C(=O)N4CCN5CCCC5C4)c3n2)cc1 (configuration not stated)	12µM*	2%	·	·	?	?
C#CCNC(=O)c1ccc2sc([C@@H]3O[C@H](CO)[C@H](O)[C@H](O)[C@H]3O)nc2c1	·	·	15%	·	7%	·
Cc1c(CN2CCCC(C(=O)Nc3cccc(-n4cccn4)c3)C2)cnn1C (configuration not stated)	-25%	12%	·	13µM*	·	?
O=C(Nc1ccc(C(F)(F)F)cc1)c1cc(-c2cccnc2)nc2ccc(Br)cc12	0.37µM*	1%	·	?	·	-1%
CN(c1ccccc1C(=O)NCc1ccccn1)S(C)(=O)=O	15µM*	8%	·	·	·	4%
COc1ncnc2c1sc1nc(-c3ccccc3)c3c(c12)CCCC3	?	-5%	·	?	·	13%
CCOc1ccc(C(=O)NC(C)CCc2ccccc2)cc1 (configuration not stated)	-4%	23%	·	-32%	·	-6%
COC(=O)CCC(=O)OC1(C)C(=O)C=C2C=C(C3CC3)N(CCN3CCOCC3)C=C2C1=O (configuration not stated)	?	3%	-1%	54%	-6%	16%
CCOC(=O)c1c(NC(=O)COc2ncnc3ccccc23)sc(C(C)=O)c1C	-20%	?	i	?	-20%	7.1µM*
COc1ccccc1C(=O)NCc1nnc(SCC(=O)Nc2nccs2)n1C	-16%	2%	-13%	?	0%	7%
SMILES	Pf growth 48h	NS1 inh	VACV mCherry inh	Pf growth 96h	Vaccinia Venus	HCV inhibitor
Nc1cc(-c2ccccc2)ccc1O	?	22%	·	12µM*	·	-16%
CCOc1cc2[nH]c(=O)n(CCCCC(=O)N3CCCCCC3)c(=O)c2cc1OCC	5.2µM*	-1%	·	10%	·	11%
COc1ccc(NS(=O)(=O)c2ccc(C)c(NC(=O)c3ccc(C)c(S(=O)(=O)N4CCOCC4)c3)c2)cc1	?	?	-14%	15µM*	-14%	-23%
COc1cccc(NC(=O)Cc2nc(-c3ccccc3)sc2-c2ccc(C)cc2)c1	?	7%	i	10µM*	-4%	-23%
Cc1ccc(SC[C@H](Cc2ccccc2)N2CCN(C)CCC2=O)cc1	12µM*	17%	i	?	5%	-19%[8.37 µM]
CCOC(=O)c1ccc2c(c1)N(CC#N)C(=O)C(C)(C)O2	?	-3%	·	29%	·	0%
Cc1cc(CN2CCN(CC(=O)Nc3cc(Cl)ccc3-n3cncn3)CC2)no1	2.1µM*	·	i	2.1µM*	-10%	-1%
COc1ccc(-c2nc3ccc(C(=O)NCC(OC)OC)cc3nc2-c2ccc(OC)cc2)cc1	?	·	-1%	32%	-10%	?
CCOC(=O)c1c(C)[nH]c(C)c1C(=O)COC(=O)c1ccc(OC)cc1	?	-6%	-18%	?	-10%	-10%
Cc1cc(SCC(=O)N2CCCC2)nc2ccccc12	148%	-10%	·	?	·	-14%
C#CCOCCOCCOCCNc1nc(N2CCN(C(=O)CCCCCCCCCCNC(=O)[C@H]([C@@H](C)CC)n3cc(CCCCCN)nn3)CC2)nc(N2CCN(C(=O)CCCCCCCCCCNC(=O)[C@H]([C@@H](C)CC)n3cc(CCCCN=C(N)N)nn3)CC2)n1	?	·	·	2.9µM*	·	?
Cc1ccc(C)c(NS(=O)(=O)c2cc(C(=O)NCc3ccncc3)ccc2C)c1	17%	-6%	-23%	1%	-9%	?
CCC(C)(C)n1nnnc1C(c1cc2cccc(C)c2[nH]c1=O)N1CCN(C(=O)c2ccco2)CC1 (configuration not stated)	1.2µM*	-3%	·	58%	·	-10%
COC(=O)c1ccc(NS(=O)(=O)c2cc3c4c(c2)CCN4C(=O)CC3)cc1	-16%	·	-14%	26%	-10%	-8%
COC(=O)C1=CN(Cc2cccs2)C=C(C(=O)OC)C1c1cccc(O)c1	-21%	-8%	-2%	?	5%	3%
O=C(N/N=C/c1ccc(Cl)cc1Cl)c1cccc(N2CCCC2=O)c1	?	8%	-13%	-27%	-13%	?

Compound activity from PubChem BioAssay.
